Data published in PubChem BioAssay (EPA / NIEHS).
Inconclusive results are not listed. The source made the active and inactive calls. Rule for the calls: active = hit-call score of the fitted dose curve at least 0.9, where 1 is the maximum; inconclusive = response in the unintended direction; inactive = score below 0.9.

These compounds were tested on Cytochrome P450 2B6 (Homo sapiens) (UniProt P20813) (assay: CLD_CYP2B6_48hr: CellzDirect (CLD) Gene Expression Assay for xenobiotic metabolism (CYP2B6) at 48 hours (AID 2283699);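 note: actives raise transcript level above DMSO so potency reflects induction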).
Procedure: CLD_48hr is a cell-based, multiplexed-readout assay that uses hepatocyte, a human liver primary cell, with measurements taken at 48 hours after chemical dosing in a 96-well plate.CLD_CYP2B6_48hr is one of 16 assay component(s) measured or calculated from the CLD_48hr assay. It is designed to make measurements of mRNA induction, a form of inducible reporter, as detected with chemiluminescence signals by Quantitative Nuclease Protection Assay (qNPA) technology.Data from the assay component CLD_CYP2B6_48hr was analyzed at the endpoint, CLD_CYP2B6_48hr, in the positive analysis fitting direction relative to DMSO as the negative control and baseline of activity. Using a type of inducible reporter, gain-of-signal activity can be used to understand changes in the reporter gene as they relate to the gene CYP2B6. Furthermore, this assay endpoint can be referred to as a primary readout. To generalize the intended target to other relatable targets, this assay endpoint is annotated to the cyp intended target family, where subfamily is xenobiotic metabolism.
Human hepatocyte cultures were treated daily for two consecutive days with fresh dosing solutions containing appropriate concentrations of the 320 ToxCast chemicals (chemical identities were blinded to CellzDirect and other ToxCast collaborators), vehicle control (0.2% DMSO), and positive control inducers as summarized in Table 1. Due to the large number of treatment groups and chemicals examined, the ToxCast chemicals were divided into two groups (spanning two independent cultures of hepatocytes from separate donor preparations (Hu778: ToxCast plates 1 and 2; Hu776: ToxCast plates 3 and 4). Each preparation of human hepatocyte cultures was treated with respective vehicle control, medium only control, set of six positive controls/reference chemicals for the five hepatic receptor pathways, and a subset of eight of the ToxCast chemicals (indoxacarb, pyrithiobac-sodium, norflurazon, cyhalofop-butyl, methomyl, thiram, acetochlor, and propiconazole). These replicate data, coupled with internal replicates designed within the blinded ToxCast chemical library, provided additional data to evaluate interindividual differences between hepatocyte preparations and their potential impact on chemical profiles.Cell morphology and integrity were evaluated using phase-contrast microscopy as an indicator of hepatocyte cell health (Tyson & Green, 1987). Cultures for each treatment group (i.e., media, vehicle [0.2% DMSO], positive control inducers [multiple concentrations], and the ToxCast chemicals [multiple concentrations]) were observed and cell morphology was assessed relative to vehicle control cultures at each harvest time point (0, 6, 24, or 48 h). […] Images were evaluated at the conclusion of the study to assess changes in cell integrity and account for the effects of chemical exposure on uncharacteristic changes in concentration-dependent gene expression profiles. The results from these determinations of apparent cytotoxicity were annotated (yes/no) alongside the corresponding qNPA data for reference.At the conclusion of each treatment period, hepatocyte cultures (96-well) were washed with 1 volume of HBSS, lysed by addition of 25 ul ArrayPlate lysis buffer (HTG, Tucson, AZ), and 70 ul/well of Denaturation Oil, denatured by incubation at 95C for 10 min, and frozen at approximately -70C until analysis by nuclease protection assay (qNPA) (Roberts et al., 2007). For qNPA analysis, cell lysates were thawed at 50C for approximately 30 min, qNPA probes were added, and samples were incubated at 95C for 10 min to begin the detection process by denaturing the target RNA, dissociating the duplexes and secondary structure hybridization. At the conclusion of the hybridization period, S1 nuclease reagent was added to each sample to digest all nonprotected nucleotides at 50C for 60-90 min. […]

Row | Compound | AC50 | outcome
1 | CCOC(=O)COc1cc(-c2nn(C)c(OC(F)F)c2Cl)c(F)cc1Cl | 13.5 µM (active) | –
2 | CCC(=NOC/C=C/Cl)C1=C(O)CC(C2CCOCC2)CC1=O (stereo not given) | – | inactive
3 | CCC(CC)Nc1c([N+](=O)[O-])cc(C)c(C)c1[N+](=O)[O-] | 6.23 µM (active) | –
4 | CCc1cccc(C)c1N(C(=O)CCl)C(C)COC (stereo not given) | 0.969 µM (active) | –
5 | COP(=O)(NC(C)=O)SC (stereo not given) | – | inactive
6 | CCCCSP(=O)(SCCCC)SCCCC | 4.3 µM (active) | –
7 | CC(COc1ccc(Oc2ccccc2)cc1)Oc1ccccn1 (stereo not given) | 3.53 µM (active) | –
8 | Nc1c(Cl)cc([N+](=O)[O-])cc1Cl | 6.25 µM (active) | –
9 | CCCCOC(=O)[C@@H](C)Oc1ccc(Oc2ccc(C#N)cc2F)cc1 | – | inactive
10 | CC(=NC#N)N(C)Cc1ccc(Cl)nc1 | – | inactive
11 | CSc1nc(NC(C)C)nc(NC(C)C)n1 | 3.24 µM (active) | –
12 | CCCCN(CC)c1c([N+](=O)[O-])cc(C(F)(F)F)cc1[N+](=O)[O-] | 4.17 µM (active) | –
13 | CC(C)[C@H](C(=O)O[C@H](C#N)c1cccc(Oc2ccccc2)c1)c1ccc(Cl)cc1 | 8.04 µM (active) | –
14 | CCCSP(=O)(OCC)SCCC | 3.82 µM (active) | –
15 | CCOP(=S)(OCC)SCCSCC | 1.68 µM (active) | –
16 | CN(C)C(=O)Nc1cccc(C(F)(F)F)c1 | 3.69 µM (active) | –
17 | CCCOCC(=Nc1ccc(Cl)cc1C(F)(F)F)n1ccnc1 | – | inactive
18 | CC(C)=CC1C(C(=O)OCN2C(=O)C3=C(CCCC3)C2=O)C1(C)C (stereo not given) | 6.64 µM (active) | –
19 | CC(C)N(C(=O)SCC(Cl)=C(Cl)Cl)C(C)C | 3.91 µM (active) | –
20 | CSC1=N[C@@](C)(c2ccccc2)C(=O)N1Nc1ccccc1 | 1.16 µM (active) | –

Row | Compound | AC50 | outcome
21 | CCc1cccc(CC)c1N(COC)C(=O)CCl | 3.01 µM (active) | –
22 | CN(C)NC(=O)CCC(=O)O | – | inactive
23 | CCOP(=O)(OCC)Oc1cc(C)nc(C(C)C)n1 | 5.53 µM (active) | –
24 | CCCSP(=O)(OCC)Oc1ccc(Br)cc1Cl (stereo not given) | 3.63 µM (active) | –
25 | Cc1ccn2nc(S(=O)(=O)Nc3c(F)cccc3F)nc2n1 | – | inactive
26 | COP(=O)(OC)OC(Br)C(Cl)(Cl)Br (stereo not given) | – | inactive
27 | CCCOc1nn(C(=O)NS(=O)(=O)c2ccccc2C(=O)OC)c(=O)n1C | – | inactive
28 | CN1COCN(Cc2cnc(Cl)s2)C1=N[N+](=O)[O-] | – | inactive
29 | CN(C)[C@@H]1C(=O)C(C(N)=O)=C(O)[C@@]2(O)C(=O)C3=C(O)c4c(O)cccc4[C@@](C)(O)[C@H]3[C@H](O)[C@@H]12 | – | inactive
30 | O=[N+]([O-])c1cc(C(F)(F)F)c(Cl)c([N+](=O)[O-])c1Nc1ncc(C(F)(F)F)cc1Cl | – | inactive
31 | C#CCC1=C(C)C(OC(=O)C2C(C=C(C)C)C2(C)C)CC1=O (stereo not given) | 4.91 µM (active) | –
32 | CC(C1CC1)C(O)(Cn1cncn1)c1ccc(Cl)cc1 (stereo not given) | 2.42 µM (active) | –
33 | CNC(=O)Oc1cccc2c1OC(C)(C)O2 | 3.08 µM (active) | –
34 | FC(F)C(F)(F)OCC(Cn1cncn1)c1ccc(Cl)cc1Cl (stereo not given) | 0.321 µM (active) | –
35 | Cc1nn(-c2cc(NS(C)(=O)=O)c(Cl)cc2Cl)c(=O)n1C(F)F | 6.7 µM (active) | –
36 | CCOP(=O)(SC(C)CC)N1CCSC1=O (stereo not given) | 2.05 µM (active) | –
37 | CCOC(=O)CC(SP(=O)(OC)OC)C(=O)OCC (stereo not given) | 20 µM (active) | –
38 | CCOP(=S)(OCC)Oc1ccc2c(C)c(Cl)c(=O)oc2c1 | 1.01 µM (active) | –
39 | C#CC(C)(C)NC(=O)c1cc(Cl)cc(Cl)c1 | 3.69 µM (active) | –
40 | CON=C(C(=O)OC)c1ccccc1CON=C(C)c1cccc(C(F)(F)F)c1 | – | inactive
